Results filed as inconclusive are left out. Activity calls are given as the source filed them. Calls come from the whole dose curve; as a rule, active = well fitted curve in the direction sought with a large enough effect; inconclusive = small, poorly fitted or top-dose-only effect, or another doubt; inactive = no such curve, though single readings can be large; an effect the other way counts as inactive or inconclusive.

For 33 molecules, Potency and outcome results are on record in PubChem BioAssay (NCATS).

Test [1] can be described thus: Quantitative high throughput screen for delayed death inhibitors of the malarial parasite plastid, 96 hour incubation (AID 488745). Note: nearly all actives have a fitted effect of over 70% in size. Note: potency is the fitted concentration of half-maximal effect. A digest of the protocol:
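Two-generation (96 h) exposure of luciferase-reporter P. falciparum in erythrocytes, 2% hematocrit, 0.1% parasitemia final, 37 C, 5% CO2, RPMI 1640 with 0.5% Albumax. Growth inhibition scored by reduced luminescence.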

A short description of test [2]: Quantitative high throughput screen for delayed death inhibitors of the malarial parasite plastid, 48 hour incubation (AID 488752). Note: nearly all actives have a fitted effect of over 65% in size. Note: potency is the fitted concentration of half-maximal effect. The method, boiled down:
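Cultures: infected erythrocytes at final 2% hematocrit and 0.1% parasitemia in Albumax-supplemented RPMI. Parasites express integrated firefly luciferase. Incubation with compound lasts 48 h before luminescent detection of remaining reporter activity.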

For test [3], the target named is Thioredoxin reductase 1, cytoplasmic (Rattus norvegicus) (UniProt O89049). The experiment in a line: qHTS Assay for Substrates of Mammalian Selenoprotein Thioredoxin Reductase 1 (TrxR1) (AID 488772).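 Note: series mostly up to about 57 µM; a drop in NADPH fluorescence below the no-compound background marks a TrxR1 substrate.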 The method, boiled down:
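In this dual-purpose format, potential substrates are identified from the first fluorescence read after selenite addition, not from the 8-minute delta. Rat enzyme is preincubated with NADPH and then with compound at ~22 deg C.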

The target is the same in test [4]. The test can be described thus: qHTS Assay for Inhibitors of Mammalian Selenoprotein Thioredoxin Reductase 1 (TrxR1) (AID 488773).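 Note: drop in NADPH fluorescence over an 8 min run after selenite addition; series mostly up to about 57 µM; nearly all actives have a fitted effect of over 40% in size.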 Particulars: Potency: inhibition. A digest of the protocol: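 Inhibition is scored from the loss of NADPH fluorescence between first and last reads of an 8-min kinetic run. Selenite (400 uM) was the substrate, added after 15 min compound preincubation at room temperature.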
(In qHTS, concentration-response curves come from the screen itself.)

Test [5] deals with Chromobox protein homolog 1 (Homo sapiens) (UniProt P83916). The experiment in a line: qHTS Validation Assay for Inhibitors of HP1-beta Chromodomain Interactions with Methylated Histone Tails (AID 488953). Note: nearly all actives have a fitted effect of over 50% in size. Note: potency is the fitted concentration of half-maximal effect. The method, boiled down:
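Compounds pinned into a preassembled complex of HP1-beta and trimethyl-K9 histone H3(1-18) biotin peptide (50 nM each; PBS pH 7.4, 0.01% Tween-20). After 30 min, bead-based AlphaScreen detection followed.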

The target of test [6] is Methanococcus maripaludis chaperonin (MmCpn) (UniProt Q6LX38). The experiment in a line: High-Throughput Screening for Modulators of Cytosolic Chaperonin Activity: MmCpn Primary Screen (AID 488978).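 Note: 50 nM MmCpn enzyme hydrolysing 30 µM ATP at 37 °C.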 The method, boiled down: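 MmCpn at 50 nM final was preincubated 5 min at RT with compound. ATP was then added at 30 uM final for 10 min at 37 C. ADP formed was detected by Transcreener HTRF (665/590 nm).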

Test [7] concerns the target Transient receptor potential cation channel subfamily V member 1 (Homo sapiens) (UniProt Q8NER1). The experiment in a line: HTS Assay for Compounds that Act as Enhancers of the Vanilloid Receptor 1 (AID 488979). The method, boiled down: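 Calcium influx kinetics via Fluo-8 (480/520 nm) in TRPV1-expressing cells, 2000/well cultured overnight at 35.5C. Compound-alone read 3 min (agonist phase), followed by EC20 capsaicin challenge for 2 min (enhancer phase).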

Test [8] deals with Flap endonuclease 1 (Homo sapiens) (UniProt P39748). The experiment in a line: qHTS Validation Assay for the Inhibitors of Human Flap endonuclease 1 (FEN1) (AID 488816). A digest of the protocol:
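qHTS format: compounds and 10 nM FEN1 incubated 15 min at room temperature before adding 50 nM substrate. Cleavage followed by reads at 0 and 15 min; normalized data fitted to a four-parameter Hill curve.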

The target of test [9] is M-phase phosphoprotein 8 (Homo sapiens) (UniProt Q99549). The test can be described thus: qHTS Validation Assay for Inhibitors for MPP8 Chromodomain Interactions with Methylated Histone Tails (AID 488949). Note: nearly all actives have a fitted effect of over 55% in size. Note: potency is the fitted concentration of half-maximal effect. The method, boiled down: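 MPP8 (50 nM) was pre-bound to 50 nM biotinylated H3(1-18)K9me3 peptide in PBS pH 7.4 with 0.01% Tween-20. Compounds were then added for 30 min at room temperature, and complex disruption was read by AlphaScreen with streptavidin donor and nickel-chelate acceptor beads.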
M-phase phosphoprotein 8 (Homo sapiens), sequence (Q99549 whole entry, looked up): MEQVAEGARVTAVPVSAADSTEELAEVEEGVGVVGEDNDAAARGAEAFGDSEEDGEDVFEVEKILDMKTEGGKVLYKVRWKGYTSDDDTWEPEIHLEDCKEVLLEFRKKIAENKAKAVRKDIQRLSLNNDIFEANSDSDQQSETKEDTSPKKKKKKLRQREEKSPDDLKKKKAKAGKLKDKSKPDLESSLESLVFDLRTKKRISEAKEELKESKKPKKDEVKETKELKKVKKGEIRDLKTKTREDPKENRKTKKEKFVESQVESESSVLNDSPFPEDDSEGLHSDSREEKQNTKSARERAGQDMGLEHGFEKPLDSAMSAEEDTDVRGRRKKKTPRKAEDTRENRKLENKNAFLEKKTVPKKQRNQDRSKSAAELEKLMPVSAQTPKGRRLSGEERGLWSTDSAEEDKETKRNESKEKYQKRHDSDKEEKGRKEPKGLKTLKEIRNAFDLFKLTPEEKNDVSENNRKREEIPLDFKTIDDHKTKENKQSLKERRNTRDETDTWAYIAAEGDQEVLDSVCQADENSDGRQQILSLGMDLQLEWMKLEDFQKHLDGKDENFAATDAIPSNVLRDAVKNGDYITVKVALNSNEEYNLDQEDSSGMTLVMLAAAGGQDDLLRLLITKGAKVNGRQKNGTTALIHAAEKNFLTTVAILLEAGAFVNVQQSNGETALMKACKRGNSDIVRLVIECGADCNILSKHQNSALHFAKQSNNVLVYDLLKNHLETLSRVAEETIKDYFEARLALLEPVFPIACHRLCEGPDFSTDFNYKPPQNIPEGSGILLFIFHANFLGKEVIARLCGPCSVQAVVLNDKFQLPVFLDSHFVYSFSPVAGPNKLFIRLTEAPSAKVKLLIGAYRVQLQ

Flap endonuclease 1 (Homo sapiens), sequence (P39748 whole entry, looked up): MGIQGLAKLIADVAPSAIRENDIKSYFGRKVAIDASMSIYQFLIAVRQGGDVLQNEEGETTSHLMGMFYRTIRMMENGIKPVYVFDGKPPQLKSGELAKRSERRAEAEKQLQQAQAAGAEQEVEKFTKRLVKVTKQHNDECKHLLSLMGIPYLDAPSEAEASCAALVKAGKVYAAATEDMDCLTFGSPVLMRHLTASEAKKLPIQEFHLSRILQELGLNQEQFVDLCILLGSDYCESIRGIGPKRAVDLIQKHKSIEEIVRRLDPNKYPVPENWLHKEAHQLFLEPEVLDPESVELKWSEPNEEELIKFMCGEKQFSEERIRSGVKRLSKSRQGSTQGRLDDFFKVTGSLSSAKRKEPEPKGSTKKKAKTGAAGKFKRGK
Thioredoxin reductase 1, cytoplasmic (Rattus norvegicus), sequence (O89049 whole entry, looked up): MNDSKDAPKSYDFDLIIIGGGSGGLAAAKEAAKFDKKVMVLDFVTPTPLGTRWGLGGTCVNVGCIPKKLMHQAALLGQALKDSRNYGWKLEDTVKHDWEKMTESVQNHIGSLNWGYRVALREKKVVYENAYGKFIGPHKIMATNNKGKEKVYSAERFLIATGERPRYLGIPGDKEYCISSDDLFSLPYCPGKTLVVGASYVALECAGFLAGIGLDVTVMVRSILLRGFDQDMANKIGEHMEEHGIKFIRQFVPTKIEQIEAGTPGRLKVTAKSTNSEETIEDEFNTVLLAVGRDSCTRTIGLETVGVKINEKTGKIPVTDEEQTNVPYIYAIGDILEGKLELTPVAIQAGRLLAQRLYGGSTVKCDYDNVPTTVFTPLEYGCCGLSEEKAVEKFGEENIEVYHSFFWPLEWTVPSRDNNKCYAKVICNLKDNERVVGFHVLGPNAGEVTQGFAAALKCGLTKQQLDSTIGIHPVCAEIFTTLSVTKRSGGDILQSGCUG
Chromobox protein homolog 1 (Homo sapiens), sequence (P83916 whole entry, looked up): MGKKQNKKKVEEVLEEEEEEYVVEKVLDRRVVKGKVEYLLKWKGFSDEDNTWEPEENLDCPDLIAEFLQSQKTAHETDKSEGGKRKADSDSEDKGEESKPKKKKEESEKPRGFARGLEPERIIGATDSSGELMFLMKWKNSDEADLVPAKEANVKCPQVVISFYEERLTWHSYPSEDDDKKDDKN
Methanococcus maripaludis chaperonin (MmCpn), sequence (Q6LX38 1-543): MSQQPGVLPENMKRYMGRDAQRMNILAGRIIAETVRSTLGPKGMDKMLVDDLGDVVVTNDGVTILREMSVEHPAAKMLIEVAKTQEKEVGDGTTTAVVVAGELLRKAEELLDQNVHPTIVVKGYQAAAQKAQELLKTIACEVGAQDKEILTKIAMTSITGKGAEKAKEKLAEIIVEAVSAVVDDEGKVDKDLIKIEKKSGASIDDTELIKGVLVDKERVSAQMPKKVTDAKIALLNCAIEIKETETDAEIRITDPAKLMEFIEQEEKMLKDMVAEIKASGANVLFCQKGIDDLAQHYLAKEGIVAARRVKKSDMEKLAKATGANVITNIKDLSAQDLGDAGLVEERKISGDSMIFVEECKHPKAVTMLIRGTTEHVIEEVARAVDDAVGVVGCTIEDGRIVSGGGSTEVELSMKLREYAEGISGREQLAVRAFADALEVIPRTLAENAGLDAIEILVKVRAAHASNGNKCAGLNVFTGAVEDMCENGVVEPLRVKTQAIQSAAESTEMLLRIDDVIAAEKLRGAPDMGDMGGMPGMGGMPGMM
Transient receptor potential cation channel subfamily V member 1 (Homo sapiens), sequence (Q8NER1 whole entry, looked up): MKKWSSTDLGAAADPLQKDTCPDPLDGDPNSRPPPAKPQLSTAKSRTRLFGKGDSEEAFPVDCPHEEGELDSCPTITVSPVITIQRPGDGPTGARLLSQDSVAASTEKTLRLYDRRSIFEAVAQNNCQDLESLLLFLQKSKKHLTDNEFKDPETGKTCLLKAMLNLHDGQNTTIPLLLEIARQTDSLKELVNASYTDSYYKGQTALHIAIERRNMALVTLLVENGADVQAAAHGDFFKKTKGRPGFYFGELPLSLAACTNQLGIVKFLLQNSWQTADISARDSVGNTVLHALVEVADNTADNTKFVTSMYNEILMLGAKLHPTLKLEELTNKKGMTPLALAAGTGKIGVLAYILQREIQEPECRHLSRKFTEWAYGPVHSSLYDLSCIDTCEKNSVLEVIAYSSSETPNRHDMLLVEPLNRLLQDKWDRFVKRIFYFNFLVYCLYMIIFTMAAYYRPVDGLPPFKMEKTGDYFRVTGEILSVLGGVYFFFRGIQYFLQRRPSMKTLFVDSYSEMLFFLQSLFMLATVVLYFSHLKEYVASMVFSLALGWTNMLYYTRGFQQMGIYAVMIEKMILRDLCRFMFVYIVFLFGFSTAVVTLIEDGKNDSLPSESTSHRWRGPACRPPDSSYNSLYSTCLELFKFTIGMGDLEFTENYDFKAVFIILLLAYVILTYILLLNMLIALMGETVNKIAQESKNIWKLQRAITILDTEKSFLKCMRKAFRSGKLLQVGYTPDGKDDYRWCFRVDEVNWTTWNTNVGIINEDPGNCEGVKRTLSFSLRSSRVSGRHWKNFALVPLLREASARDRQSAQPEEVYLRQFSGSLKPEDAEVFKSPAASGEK

Regarding `CN1[C@@H](CC(=O)c2ccccc2)CCC[C@H]1C[C@H](O)c1ccccc1`, the Potency result in test [1], in [2], in test [3], in test [4] and in [5] was “inactive” each time. In addition, the outcome in [6] and in test [7] was inactive.

`CCCCCC(O)c1cccc(OCc2ccc3ccccc3n2)c1` (configuration not stated): the Potency result in test [2], in test [3], in test [4], in test [8], in test [9] and in test [5] was “inactive” in each case. Further, the result in test [6] and in test [7] was inactive.

With `Cc1nc2sccn2c(=O)c1CCN1CCC(=C(c2ccccc2)c2ccc(F)cc2)CC1`, the Potency result in test [3], in test [4], in test [8] and in test [9] was “inactive” each time. Besides, in test [6], the molecule was called inactive.

Turning to `NO`, the Potency entry in [2], in test [3], in test [4] and in test [8] was “inactive” each time. The result in test [6] and in [7] was inactive.

On to `C#C[C@]1(O)CC[C@H]2[C@@H]3CCC4=Cc5oncc5CC4(C)[C@H]3CCC21C` (some centres not stated), for which the Potency entry in test [3], in test [4], in [8], in test [9] and in [5] was “inactive” in each case. Besides, the molecule was classed as inactive in test [6].

On to `Brc1c(Br)c(Br)c2n[nH]nc2c1Br`, for which the Potency result in test [1], in [2], in test [3] and in [4] was “inactive” in each case. For the same molecule, the molecule was classed as inactive in test [6] and in test [7].

For the molecule `Nc1nc(Cl)nc2c1ncn2[C@@H]1O[C@H](COP(=O)(O)OP(=O)(O)OP(=O)(O)O)[C@@H](O)[C@H]1O`, the Potency entry in test [3], in test [4], in test [8], in test [9] and in [5] was “inactive” each time. For the same molecule, the result in test [6] was inactive.

Consider `Oc1ccc(C2CNCc3sccc32)cc1O` (configuration not stated), for which the Potency result in [2], in test [3], in test [8] and in test [9] was “inactive” in each case. The molecule was called inactive in test [6] and in [7].

In the case of `O=c1[nH]c2ccccc2n1CCCN1CCN(C(c2ccccc2)c2ccccc2)CC1`, the Potency result in test [1] and in test [2] was “inactive” throughout. In addition, in [7], the result was inactive.

In the case of `O=C1/C(=C/c2ccsc2)CC/C1=C\c1cccs1`, the Potency entry in test [3], in [4], in test [8] and in [9] was “inactive” each time. Besides, in test [6], the molecule was classed as inactive.

Turning to `O=c1[nH]c2cc(Cl)c(Cl)cc2[nH]c1=O`, the Potency entry in test [2], in test [3], in test [4], in test [8] and in [9] was “inactive” in each case. The call in [6] and in [7] was inactive.

`Cc1cc2c(cc1Cl)N(C(=O)Nc1ccc(Oc3cccnc3C)nc1)CC2`: the Potency entry in [3], in [4], in test [8] and in test [9] was “inactive” throughout. In addition, the Potency in test [5] was 44.7 µM (active). In addition, the call in test [6] was inactive.

With `N.N.O=C(O)C1(C(=O)O)CCC1.[Pt]`, the Potency result in [1] and in test [2] was “inactive” in each case. Moreover, in test [7], the result was inactive.

Take `Nc1nc(Nc2ccccc2)nc2c1ncn2[C@@H]1O[C@H](CO)[C@@H](O)[C@H]1O`: the Potency entry in [3], in [4], in test [8], in test [9] and in test [5] was “inactive” in each case. For the same molecule, in [6], the call was inactive.

For `NCC1OC(O[C@H]2[C@H](O)[C@@H](OC3C(O)C(N)CC(N)C3OC3OC(CO)C(O)C(O)C3N)O[C@@H]2CO)C(N)C(O)C1O` (some centres not stated), the Potency entry in test [3], in test [4], in test [8] and in [9] was “inactive” each time. In addition, the molecule was called inactive in test [6].

For the molecule `CO/S(=N\S(=O)(=O)c1ccc(Cl)cc1)c1ccc([N+](=O)[O-])cc1` (configuration not stated), the Potency entry in [3], in test [4], in [8] and in test [9] was “inactive” in each case. The molecule was called inactive in test [6].

Regarding `C=C/C(C)=C/[C@@]1(C)SC(=O)C(C)=C1O`, the Potency result in [1] and in test [2] was “inactive” in each case. Also, the Potency in [9] is 50.1 µM (active). Moreover, the outcome in [7] was inactive.

On to `Nc1ncnc2c1c(I)cn2[C@@H]1C[C@H](N)[C@@H](O)[C@H]1O`, for which the Potency entry in [3], in test [4], in test [8] and in [9] was “inactive” in each case. For the same molecule, the molecule was called inactive in [6].

For the molecule `CO/N=C(\C(=O)N[C@@H]1C(=O)N2C(C(=O)O)=C(COC(C)=O)CS[C@H]12)c1csc(N)n1` (stereo in doubt), the Potency entry in [1] and in [2] was “inactive” in each case. The Potency in test [9] is 56.2 µM (active). In test [7], the outcome was inactive.

In the case of `OC[C@H]1O[C@@H](n2cnc3c(NC4CCCC4)ncnc32)[C@H](O)[C@@H]1O`, the Potency result in test [3], in test [4], in test [8], in test [9] and in test [5] was “inactive” in each case. Further, in test [6], the outcome was inactive.

Turning to `C=C[C@@H]1CN2CC[C@@H]1C[C@H]2[C@H](O)c1ccnc2ccc(OC)cc12`, the results for the Potency in test [1] and in [2] were 0.0329 µM (active) and 0.0928 µM (active), respectively. For the same molecule, the Potency result in test [3] is “inactive”. Besides, the outcome in test [6] was inactive.

Turning to `CN(C)c1nc(N)c(C(=O)N=C(N)N)nc1Cl`, the Potency entry in test [2], in test [3], in test [4], in test [8] and in test [9] was “inactive” throughout. The call in [6] and in test [7] was inactive.

For the molecule `Cc1cc(NC2CCCCC2)nc(-n2nc(C)cc2C)n1`, the Potency entry in test [3], in [4], in test [8], in [9] and in [5] was “inactive” throughout. Also, in test [6], the molecule was classed as inactive.

As for `CN1CCc2cc(O)c(O)cc2C(c2ccccc2)C1` (configuration not stated), the Potency result in test [1], in test [3], in test [4], in test [8] and in [9] was “inactive” in each case. Besides, the outcome in test [6] and in test [7] was inactive.

On to `CN[C@H](CC(C)C)C(=O)N[C@H]1C(=O)N[C@@H](CC(N)=O)C(=O)N[C@H]2C(=O)N[C@H]3C(=O)N[C@H](C(=O)N[C@H](C(=O)O)c4cc(O)cc(O)c4-c4cc3ccc4O)[C@H](O)c3ccc(c(Cl)c3)Oc3cc2cc(c3O[C@@H]2O[C@H](CO)[C@@H](O)[C@H](O)[C@H]2O[C@H]2C[C@](C)(N)[C@H](O)[C@H](C)O2)Oc2ccc(cc2Cl)[C@H]1O`, for which the Potency result in test [1] and in [2] was “inactive” throughout. The outcome in test [7] was inactive.

As for `Nc1ccn([C@@H]2O[C@H](CO)[C@@H](O)[C@@H]2O)c(=O)n1`, the Potency result in test [2] and in test [9] was “inactive” throughout. Further, the result in [7] was inactive.

For the molecule `O=C(O)c1cc(=O)c2ccccc2[nH]1`, the Potency entry in [1], in [3], in [4], in test [8] and in test [9] was “inactive” throughout. Also, the Potency in [5] was 0.0474 µM (active). Moreover, the result in test [6] and in [7] was inactive.

Take `Oc1ccccc1O`: the Potency entry in test [1] and in test [3] was “inactive” throughout. Moreover, the result in test [6] and in test [7] was inactive.

`Cc1cc(NC(=O)Nc2ccc3c(ccn3C)c2)sn1`: the Potency entry in test [1], in test [3], in test [4] and in [8] was “inactive” in each case. Further, the molecule was classed as inactive in [6] and in test [7].

With `Nc1ncnc2c1ncn2[C@@H]1O[C@H](COP(=O)(O)OP(=O)(O)OP(=O)(O)OP(=O)(O)OC[C@@H]2O[C@H](n3cnc4c(N)ncnc43)[C@@H](O)[C@H]2O)[C@@H](O)[C@H]1O`, the Potency entry in test [3], in [4], in test [8], in [9] and in test [5] was “inactive” in each case. Moreover, the molecule was classed as inactive in test [6].

For the molecule `CC(C)(C)NCC(O)COc1nsnc1N1CCOCC1` (configuration not stated), the Potency entry in [2] and in test [9] was “inactive” throughout. Also, the result in [7] was inactive.

As to `CCCCC#Cc1nc(NC)c2ncn([C@@H]3O[C@H](CO)[C@@H](O)[C@H]3O)c2n1`, the Potency entry in test [3], in test [4], in [8] and in test [9] was “inactive” each time. Besides, the outcome in test [6] was inactive.

`CC(C)NC[C@H](O)COc1cccc2[nH]ccc12`: the Potency entry in test [1], in [2], in [3] and in test [4] was “inactive” throughout. The molecule was called inactive in test [6] and in [7].
